Our source for the Potency and max activation values is PubChem BioAssay (Tox21).

The nature of assay [1]: Human pregnane X receptor (PXR) small molecule agonists, qHTS cell viability counter screen (AID 1346977). Note: nearly all actives have a fitted effect of over 50% in size. Note: potency is the fitted concentration of half-maximal effect. In outline: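 In each well, the PXR reporter HepG2 line was checked for viability: CellTiter-Fluor reagent added 23hr post-dosing, fluorescence read after 1hr incubation at 37C.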
Assay [2] can be described thus: Caspase-3/7 induction in HepG2 cells by small molecules, qHTS assay (AID 1346978). Note: nearly all actives have a fitted effect of over 15% in size. Note: potency is the fitted concentration of half-maximal effect. In outline: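 Caspase-3/7 induction was measured by Caspase-Glo 3/7 luminescence (30 min, room temperature) after a 17 hr compound exposure of wild-type HepG2 cells seeded at 2,000 per well and pre-incubated 5 hr.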
Assay [3] is described as follows: Caspase-3/7 induction in CHO-K1 cells by small molecules, qHTS cell viability counter screen (AID 1346979). Note: nearly all actives have a fitted effect of over 35% in size. Note: potency is the fitted concentration of half-maximal effect. Put shortly:
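Following a 5hr settling period, CHO-K1 cells at 1,500 per well received DMSO-dissolved compounds. Cell viability was quantified 16hr later by CellTiter-Fluor fluorescence, measured after 1hr with reagent at 37C.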
On the technique in general: In qHTS, concentration-response curves come from the screen itself.

The nature of assay [4]: Caspase-3/7 induction in CHO-K1 cells by small molecules, qHTS assay (AID 1346980). Note: nearly all actives have a fitted effect of over 15% in size. Note: potency is the fitted concentration of half-maximal effect. In outline: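 Luminescent Caspase-Glo 3/7 read (30min, room temperature) quantified apoptosis induction. Cells were wild-type CHO-K1, treated with compound for 17hr at 37 C and 5% CO2.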
A short description of assay [5]: Caspase-3/7 induction in HepG2 cells by small molecules, qHTS cell viability counter screen (AID 1346981). Note: nearly all actives have a fitted effect of over 30% in size. Note: potency is the fitted concentration of half-maximal effect. Put shortly:
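Fluorescence read-out of live-cell protease activity (CellTiter-Fluor) after 1 hr with reagent. This was measured in the same wells as the caspase-3/7 luminescence, on HepG2 cells exposed to DMSO-dissolved compounds for 16 hr at 37 C.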

In assay [6] the target is Nuclear receptor subfamily 1 group I member 2 (Homo sapiens) (UniProt O75469). Put plainly: Human pregnane X receptor (PXR) small molecule agonists, qHTS assay (AID 1346982). Note: nearly all actives have a fitted effect of over 35% in size. Note: potency is the fitted concentration of half-maximal effect. In outline: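 HepG2 PXR-Luc reporter line, 5% charcoal-stripped FBS; 5 hr pre-incubation, compound (DMSO) 24 hr at 37 C/5% CO2; ONE-Glo 30 min RT; luminescence read-out.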
Assay [7] addresses Cytochrome P450 2D6 (Homo sapiens) (UniProt P10635). As to the kind of experiment: Cytochrome P450 Family 2 Subfamily D Member 6 (CYP2D6) small molecule antagonists: luciferase reporter qHTS assay (AID 1671196). Note: nearly all actives have a fitted effect of over 50% in size. Note: potency is the fitted concentration of half-maximal effect. Put shortly: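 Luminogenic proluciferin substrate, CYP2D6 enzyme; 10 min RT preincubation with compound, NADPH regeneration system added, 1 h RT. Stop/detection reagent, 20 min RT, luminescence read (RLU). Signal proportional to CYP activity.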
In general terms: Reporter assays use an easily measured gene product as a stand-in for the process of interest.

Assay [8] deals with Cytochrome P450 2C19 (Homo sapiens) (UniProt P33261). Put plainly: Cytochrome P450 Family 2 Subfamily C Member 19 (CYP2C19) small molecule antagonists: luciferase reporter qHTS assay (AID 1671197). Note: nearly all actives have a fitted effect of over 65% in size. Note: potency is the fitted concentration of half-maximal effect. In outline: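 First, compounds are pinned into enzyme-substrate mix and held 10 min at room temperature. Second, NADPH regeneration solution is added and plates incubate 1 h at 37C. Third, detection reagent is added and luminescence read after 20 min.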

In assay [9] the target is Cytochrome P450 2C9 (Homo sapiens) (UniProt P11712). Put plainly: Cytochrome P450 Family 2 Subfamily C Member 9 (CYP2C9) small molecule antagonists: luciferase reporter qHTS assay (AID 1671198). Note: nearly all actives have a fitted effect of over 50% in size. Note: potency is the fitted concentration of half-maximal effect. Put shortly:
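Enzyme-substrate mix preincubated with compound 10 min at room temperature; reaction started with NADPH regeneration solution, 1 h 37C. Luminescent luciferin product read after 20 min detection reagent.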

Assay [10] addresses Cytochrome P450 1A2 (Homo sapiens) (UniProt P05177). As to the kind of experiment: Cytochrome P450 Family 1 Subfamily A Member 2 (CYP1A2) small molecule antagonists: luciferase reporter qHTS assay (AID 1671199). Note: nearly all actives have a fitted effect of over 50% in size. Note: potency is the fitted concentration of half-maximal effect. Put shortly: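 Luminescence readout (relative luminescence units) after luciferin detection reagent, 20 min RT. Preceded by 1 h room-temperature CYP1A2 reaction with NADPH regeneration solution following 10 min compound preincubation with enzyme and proluciferin substrate. Furafylline positive control.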

The target in assay [11] is Cytochrome P450 3A4 (Homo sapiens) (UniProt P08684). Put plainly: Cytochrome P450 Family 3 Subfamily A Member 4 (CYP3A4) small molecule antagonists: luciferase reporter qHTS assay (AID 1671201). Note: nearly all actives have a fitted effect of over 50% in size. Note: potency is the fitted concentration of half-maximal effect. Put shortly:
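CYP3A4 activity was followed with a P450-Glo proluciferin substrate. Test compounds in DMSO were preincubated 10 min; NADPH regeneration then ran 1 h, and light output was read 20 min after detection reagent.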

Assay [12] has as its target Voltage-gated inwardly rectifying potassium channel KCNH2 (Homo sapiens) (UniProt Q12809). Put plainly: Human Ether-a-go-go-Related Gene (hERG) channel small molecule antagonists: fluorescence cell-based qHTS assay (AID 1671200). Note: nearly all actives have a fitted effect of over 50% in size. Note: potency is the fitted concentration of half-maximal effect. In outline:
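In this thallium-flux screen, overnight-cultured U2OS cells bearing the channel are dye-loaded in darkness for an hour, rested 10 min at room temperature, and then monitored kinetically at 480/540 nm for two minutes post-stimulus.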

Assay [13] has as its target Nuclear receptor subfamily 1 group I member 2 (Rattus norvegicus) (UniProt Q9R1A7). As to the kind of experiment: Rat pregnane X receptor (rPXR) activation by small molecules, qHTS assay (AID 1346983). Note: nearly all actives have a fitted effect of over 20% in size. Note: potency is the fitted concentration of half-maximal effect. To be noted: rPXR luciferase reporter cells, One-Glo luminescence, 24 h; max activation: stronger effect = higher value. In outline: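 Luminescent readout (One-Glo luciferase, 30 min room temperature) followed 24 hr compound treatment at 37 C of rPXR cells plated 2,000 per well and preincubated 5hr; qHTS format with compounds delivered in DMSO.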

Assay [14] has as its target Nuclear receptor subfamily 1 group I member 2 (Homo sapiens) (UniProt O75469). As to the kind of experiment: CYP3A4 induction through human pregnane X receptor (PXR) by small molecules, qHTS assay (AID 1346984). Note: nearly all actives have a fitted effect of over 40% in size. Put shortly:
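HepG2-derived DPX-2 line carrying PXR plus a CYP3A4-promoter luciferase reporter; cells plated 5 hr, compound-exposed 24 hr at 37C. CYP3A4 activity probed with 3uM (final) Luciferin-IPA for 3hr, then luciferase read after One-Glo.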

Assay [15] shares this target. As to the kind of experiment: Human pregnane X receptor (PXR) activation by small molecules, qHTS assay (AID 1346985). Note: nearly all actives have a fitted effect of over 40% in size. Put shortly: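 DPX-2 cells (HepG2 co-transfected with a PXR response element and a CYP3A4-promoter luciferase construct) were seeded at 2,000 per well, rested 5 hr at 37C, then exposed to DMSO-dissolved compounds for 24 hr. Activation was read as luciferase luminescence.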

Values joined by “and” are separate entries in the source; they are usually repeats but may differ in a detail not shown here. Identical values can stand only once. Results filed as inconclusive are left out. Where a structure was tested more than once in an assay, its records may differ in their call. Active and inactive are the calls of the source. Calls come from the whole dose curve; as a rule, active = well fitted curve in the direction sought with a large enough effect in the repeat runs; inconclusive = weak or mixed curves; inactive = no such curve, though single readings can be large; an effect the other way counts as inactive or inconclusive.
% is set by controls: 0 for no effect and ±100 for the full control effect.

Chain of Cytochrome P450 3A4 (Homo sapiens) (P08684 whole entry, looked up): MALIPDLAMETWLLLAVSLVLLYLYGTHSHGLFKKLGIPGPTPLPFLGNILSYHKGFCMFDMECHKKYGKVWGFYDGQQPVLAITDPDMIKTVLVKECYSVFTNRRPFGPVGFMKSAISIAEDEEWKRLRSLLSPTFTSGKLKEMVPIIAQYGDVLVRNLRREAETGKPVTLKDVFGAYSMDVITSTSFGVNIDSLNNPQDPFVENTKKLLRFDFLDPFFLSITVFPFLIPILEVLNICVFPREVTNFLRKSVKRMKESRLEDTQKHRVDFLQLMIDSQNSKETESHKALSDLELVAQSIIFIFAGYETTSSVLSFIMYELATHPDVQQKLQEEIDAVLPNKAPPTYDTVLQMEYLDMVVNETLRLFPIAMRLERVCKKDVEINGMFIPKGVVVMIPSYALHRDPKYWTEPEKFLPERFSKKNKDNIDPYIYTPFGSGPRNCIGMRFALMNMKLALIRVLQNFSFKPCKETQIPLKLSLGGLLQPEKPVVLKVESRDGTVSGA
Chain of Nuclear receptor subfamily 1 group I member 2 (Rattus norvegicus) (Q9R1A7 whole entry, looked up): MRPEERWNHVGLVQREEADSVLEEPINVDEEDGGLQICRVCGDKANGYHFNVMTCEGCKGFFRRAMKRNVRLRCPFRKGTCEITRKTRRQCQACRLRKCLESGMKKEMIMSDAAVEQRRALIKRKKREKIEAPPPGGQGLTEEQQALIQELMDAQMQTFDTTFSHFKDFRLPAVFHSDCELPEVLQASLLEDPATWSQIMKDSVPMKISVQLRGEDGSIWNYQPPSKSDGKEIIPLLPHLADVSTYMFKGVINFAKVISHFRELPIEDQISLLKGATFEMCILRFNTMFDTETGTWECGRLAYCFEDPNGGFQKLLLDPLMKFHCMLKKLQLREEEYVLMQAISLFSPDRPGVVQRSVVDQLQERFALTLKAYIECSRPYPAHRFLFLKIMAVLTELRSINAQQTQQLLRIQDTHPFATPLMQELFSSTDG
Chain of Cytochrome P450 1A2 (Homo sapiens) (P05177 whole entry, looked up): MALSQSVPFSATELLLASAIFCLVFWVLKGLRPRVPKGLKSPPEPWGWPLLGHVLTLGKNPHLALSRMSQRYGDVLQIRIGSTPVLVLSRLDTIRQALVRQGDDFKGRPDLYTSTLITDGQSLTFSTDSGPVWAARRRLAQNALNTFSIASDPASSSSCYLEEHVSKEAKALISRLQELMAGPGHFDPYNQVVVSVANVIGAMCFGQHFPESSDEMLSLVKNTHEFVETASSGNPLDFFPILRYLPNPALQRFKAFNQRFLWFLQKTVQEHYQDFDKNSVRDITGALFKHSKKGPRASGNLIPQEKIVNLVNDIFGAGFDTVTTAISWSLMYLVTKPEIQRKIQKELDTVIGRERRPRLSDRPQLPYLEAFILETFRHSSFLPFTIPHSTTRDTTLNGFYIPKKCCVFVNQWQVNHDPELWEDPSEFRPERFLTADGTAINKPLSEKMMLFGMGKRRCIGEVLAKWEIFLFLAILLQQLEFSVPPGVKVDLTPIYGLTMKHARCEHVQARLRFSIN
Chain of Cytochrome P450 2D6 (Homo sapiens) (P10635 whole entry, looked up): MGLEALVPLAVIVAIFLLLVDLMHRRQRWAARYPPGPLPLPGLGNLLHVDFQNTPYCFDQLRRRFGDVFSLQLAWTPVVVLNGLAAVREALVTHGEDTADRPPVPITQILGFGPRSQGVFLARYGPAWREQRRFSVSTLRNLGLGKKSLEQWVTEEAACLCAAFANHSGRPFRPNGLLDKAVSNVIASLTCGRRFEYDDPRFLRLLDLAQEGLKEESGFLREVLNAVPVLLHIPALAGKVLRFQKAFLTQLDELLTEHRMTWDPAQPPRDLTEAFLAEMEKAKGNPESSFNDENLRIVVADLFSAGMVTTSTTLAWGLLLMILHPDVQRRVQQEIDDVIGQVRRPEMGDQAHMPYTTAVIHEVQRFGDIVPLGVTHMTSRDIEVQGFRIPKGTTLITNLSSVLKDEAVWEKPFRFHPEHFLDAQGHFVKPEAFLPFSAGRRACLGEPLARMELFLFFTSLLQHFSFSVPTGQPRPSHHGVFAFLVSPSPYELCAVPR
Chain of Cytochrome P450 2C9 (Homo sapiens) (P11712 whole entry, looked up): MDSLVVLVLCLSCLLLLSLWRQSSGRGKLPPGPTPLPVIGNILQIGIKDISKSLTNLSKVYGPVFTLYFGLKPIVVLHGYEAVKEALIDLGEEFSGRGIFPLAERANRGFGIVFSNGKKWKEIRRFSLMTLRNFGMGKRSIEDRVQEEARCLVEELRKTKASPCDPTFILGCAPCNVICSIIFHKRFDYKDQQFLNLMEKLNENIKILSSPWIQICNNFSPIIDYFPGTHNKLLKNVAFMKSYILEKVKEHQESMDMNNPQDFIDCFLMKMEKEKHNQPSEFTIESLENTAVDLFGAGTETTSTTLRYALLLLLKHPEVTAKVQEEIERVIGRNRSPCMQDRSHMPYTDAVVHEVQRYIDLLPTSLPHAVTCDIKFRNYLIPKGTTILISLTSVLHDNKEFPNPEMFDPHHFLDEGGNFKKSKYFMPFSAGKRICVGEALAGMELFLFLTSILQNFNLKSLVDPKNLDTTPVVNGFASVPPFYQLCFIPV
Chain of Nuclear receptor subfamily 1 group I member 2 (Homo sapiens) (O75469 whole entry, looked up): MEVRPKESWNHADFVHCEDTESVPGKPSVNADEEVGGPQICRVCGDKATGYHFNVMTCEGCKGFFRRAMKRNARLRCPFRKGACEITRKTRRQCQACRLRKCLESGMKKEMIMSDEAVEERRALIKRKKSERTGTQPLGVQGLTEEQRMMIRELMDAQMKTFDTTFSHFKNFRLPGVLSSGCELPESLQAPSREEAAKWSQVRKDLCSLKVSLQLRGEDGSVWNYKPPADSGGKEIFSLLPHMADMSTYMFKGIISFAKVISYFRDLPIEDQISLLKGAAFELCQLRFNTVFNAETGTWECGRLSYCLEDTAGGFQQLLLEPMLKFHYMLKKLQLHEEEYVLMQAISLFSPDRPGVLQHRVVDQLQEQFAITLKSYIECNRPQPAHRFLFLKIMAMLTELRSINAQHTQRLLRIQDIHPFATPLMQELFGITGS
Chain of Voltage-gated inwardly rectifying potassium channel KCNH2 (Homo sapiens) (Q12809 whole entry, looked up): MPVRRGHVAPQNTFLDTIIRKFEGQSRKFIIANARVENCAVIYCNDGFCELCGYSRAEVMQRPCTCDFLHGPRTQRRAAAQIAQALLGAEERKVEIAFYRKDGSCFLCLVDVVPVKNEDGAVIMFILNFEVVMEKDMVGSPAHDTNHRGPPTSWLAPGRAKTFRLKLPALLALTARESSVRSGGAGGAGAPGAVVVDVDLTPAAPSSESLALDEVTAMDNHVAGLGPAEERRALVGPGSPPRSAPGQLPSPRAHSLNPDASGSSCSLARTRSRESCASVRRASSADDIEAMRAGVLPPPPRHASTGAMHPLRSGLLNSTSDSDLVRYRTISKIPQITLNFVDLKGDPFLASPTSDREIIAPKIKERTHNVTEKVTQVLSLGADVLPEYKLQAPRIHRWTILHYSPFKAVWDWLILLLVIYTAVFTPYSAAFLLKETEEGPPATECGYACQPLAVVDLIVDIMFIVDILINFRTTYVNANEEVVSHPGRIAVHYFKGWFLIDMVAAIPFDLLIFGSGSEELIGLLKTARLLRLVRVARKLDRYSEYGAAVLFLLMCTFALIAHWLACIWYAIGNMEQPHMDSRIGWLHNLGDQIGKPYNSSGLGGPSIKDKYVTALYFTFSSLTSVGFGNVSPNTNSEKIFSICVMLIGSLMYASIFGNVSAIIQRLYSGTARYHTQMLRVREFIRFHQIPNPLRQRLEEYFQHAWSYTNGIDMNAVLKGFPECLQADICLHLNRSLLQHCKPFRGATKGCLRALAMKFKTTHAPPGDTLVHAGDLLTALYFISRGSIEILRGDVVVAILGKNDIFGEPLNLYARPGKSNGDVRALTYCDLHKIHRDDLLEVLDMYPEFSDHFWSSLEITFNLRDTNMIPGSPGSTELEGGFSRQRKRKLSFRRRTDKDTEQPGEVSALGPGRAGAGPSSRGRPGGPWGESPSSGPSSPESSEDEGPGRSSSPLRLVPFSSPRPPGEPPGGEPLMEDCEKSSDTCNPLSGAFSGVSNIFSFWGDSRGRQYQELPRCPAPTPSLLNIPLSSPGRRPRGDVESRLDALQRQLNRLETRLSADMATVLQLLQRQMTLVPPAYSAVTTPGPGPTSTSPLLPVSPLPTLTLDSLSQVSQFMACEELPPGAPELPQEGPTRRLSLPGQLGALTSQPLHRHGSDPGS
Chain of Cytochrome P450 2C19 (Homo sapiens) (P33261 whole entry, looked up): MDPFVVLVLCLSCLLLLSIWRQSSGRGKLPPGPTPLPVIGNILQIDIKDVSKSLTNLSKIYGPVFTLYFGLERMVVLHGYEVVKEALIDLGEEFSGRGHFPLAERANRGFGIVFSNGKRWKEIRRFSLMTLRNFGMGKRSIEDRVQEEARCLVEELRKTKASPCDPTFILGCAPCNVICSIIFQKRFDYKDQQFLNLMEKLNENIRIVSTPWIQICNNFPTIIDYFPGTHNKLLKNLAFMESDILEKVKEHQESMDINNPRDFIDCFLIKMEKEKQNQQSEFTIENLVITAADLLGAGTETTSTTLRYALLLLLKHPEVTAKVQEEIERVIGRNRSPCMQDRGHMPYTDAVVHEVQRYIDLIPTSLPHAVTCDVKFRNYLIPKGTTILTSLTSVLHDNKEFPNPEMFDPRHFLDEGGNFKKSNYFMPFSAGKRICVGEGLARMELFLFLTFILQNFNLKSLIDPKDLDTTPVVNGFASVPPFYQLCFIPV

In the case of `OCCOCC#CCOCCO`, the Potency entry in [1], in assay [2], in [3], in assay [4], in [5] and in assay [6] was “inactive” throughout. Further, the Potency result in assay [7], in [8], in assay [9], in assay [10] and in assay [11] was “inactive” each time.

On to `O=[N+]([O-])c1cc(C2CCCCC2)c(O)c([N+](=O)[O-])c1`, for which the Potency is 4.31 µM (active) in assay [1]; 7.67 µM (active) in [3]; 15.3 µM (active) in [5]; 8.61 µM (active) in [6]; 31.6 µM (active) in [7]; 39.8 µM (active) in assay [8]. Moreover, the Potency in assay [9] was 8.91 µM (active). The Potency entry in [2], in assay [4], in assay [12] and in assay [11] was “inactive” each time.

For `Nc1ccc(N=Nc2ccccc2)c(N)c1`, the Potency is 33.6 µM (active) in [1]; 59.8 µM (active) in assay [3]; 53.3 µM (active) in [5]; 1.69 µM (active) in assay [6]; 2.2 µM (active) in assay [7]; 24.7 µM (active) in [8]. Also, the Potency in assay [9] was 31 µM (active); in assay [10], 7.8 µM (active); in assay [12], 17 µM (active); in assay [11], 11 µM (active). Besides, the Potency entry in assay [2] and in assay [4] was “inactive” in each case.

Turning to `C[C@@H](O)[C@H]1C(=O)N2C(C(=O)O)=C([C@H]3CCCO3)S[C@H]12`, the Potency entry in assay [1], in assay [2], in assay [3], in assay [4], in assay [5] and in assay [6] was “inactive” each time. Moreover, the Potency result in assay [14], in assay [15], in [7], in assay [8], in assay [9] and in assay [10] was “inactive” throughout. The Potency result in assay [12] and in assay [11] was “inactive” in each case. Also, the max activation in assay [13] was -4.46% (inactive).

For the compound `CCCCC(CC)COP(=O)(O)O` (stereo not given), the Potency entry in [1], in assay [2], in assay [3], in assay [4], in assay [5] and in assay [6] was “inactive” in each case. Also, the Potency entry in assay [7], in assay [10], in assay [12] and in assay [11] was “inactive” throughout. Besides, the Potency in assay [8] and in assay [9] was 40.6 µM (active) each time.

`C=C1c2cccc(O)c2C(O)=C2C(=O)[C@]3(O)C(O)=C(C(N)=O)C(=O)[C@@H](N(C)C)[C@@H]3[C@@H](O)[C@H]12`: the Potency entry in assay [1], in assay [2], in assay [3], in [4], in assay [5] and in assay [6] was “inactive” throughout. Further, the Potency entry in assay [14], in assay [15], in assay [10], in assay [12] and in [11] was “inactive” throughout. Besides, in assay [13], the max activation is -2.64% (inactive).

With `Cc1ccc(Cl)c(Nc2ccccc2C(=O)O)c1Cl`, the Potency result in [1], in assay [2], in assay [3], in [4], in [5] and in assay [6] was “inactive” in each case. For the same compound, the Potency result in [14], in assay [15], in assay [7], in [10] and in [11] was “inactive” in each case. For the same compound, the max activation in [13] is 0.813% (inactive). Besides, the Potency in assay [9] was 17.4 µM (active).

`COC(=O)CCS`: the Potency entry in assay [1], in assay [2], in [3], in [4], in assay [5] and in assay [6] was “inactive” throughout. Besides, the Potency entry in assay [7], in assay [9], in assay [12] and in assay [11] was “inactive” each time. In assay [8], the Potency is 70.4 µM (active).

As for `C[C@@H]1CC(=O)NN=C1c1ccc(NN=C(C#N)C#N)cc1`, the Potency in assay [1] is 16.8 µM (active) and 21.1 µM (active); in assay [2], 29.8 µM (active); in assay [3], 11.9 µM (active); in assay [4], “inactive and 13.3 µM (active)”; in [5], 18.8 µM (active) and 23.7 µM (active); in assay [6] it was 11.9 µM (active) and 21.1 µM (active). Moreover, the Potency in assay [13] was 14.1 µM (active); in assay [9], 1.38 µM (active) and 1.23 µM (active). Further, the Potency entry in assay [14], in assay [15], in assay [7], in assay [10] and in assay [11] was “inactive” in each case.
